From PubChem BioAssay (NCI)
The panel holds about 83,000 compounds, 20% with a hit somewhere; the sample as a whole holds those more often.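 A percent growth of 40 corresponds to 60% growth inhibition; 0 means no net growth; -100 means all cells died. Active threshold: below 10.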 A number with no mark means an inactive call. Active and inactive are the calls of the source.

What was measured:
Experiment in all cases: NCI-60 one-dose screen, 48 h (100 = growth as untreated, 0 = no growth, -100 = all killed)
Details in all cases: 10 µM
NCI-H23 lung = tested on: NCI-H23 lung
NCI-H226 lung = tested on: NCI-H226 lung
NCI-H322M lung = tested on: NCI-H322M lung
HOP-62 NSCLC = tested on: HOP-62 NSCLC
NCI-H460 lung = tested on: NCI-H460 lung
HOP-92 NSCLC = tested on: HOP-92 NSCLC
NCI-H522 lung = tested on: NCI-H522 lung
A549/ATCC NSCLC = tested on: A549/ATCC NSCLC
786-0 renal = tested on: 786-0 renal
COLO 205 colon = tested on: COLO 205 colon

Compound | growth (NCI-H23 lung) | growth (NCI-H226 lung) | growth (NCI-H322M lung) | growth (HOP-62 NSCLC) | growth (NCI-H460 lung) | growth (HOP-92 NSCLC) | growth (NCI-H522 lung) | growth (A549/ATCC NSCLC) | growth (786-0 renal) | growth (COLO 205 colon)
CCS(=O)(=O)CCCl | 101% | 114% | 97.1% | 105% | 109% | 92.3% | 90% | 97.4% | 105% | 126%
Cc1ccc(N)cc1[N+](=O)[O-] | 97.1% | 114% | 129% | 99.5% | 109% | 90% | 94.5% | 100% | 108% | 110%
COc1ccc(C2OC(N)=C(O)C2=O)cc1OC (stereo not drawn) | 102% | 97.5% | 102% | 105% | 110% | 98% | 93.6% | 118% | 101% | 125%
O=C(CN1CCNCC1)N1CCOCC1 | 93.3% | 116% | 106% | 103% | 117% | 103% | 111% | 95.4% | 101% | 110%
Cc1cc(N)ccc1-c1ccc(N)cc1C | 92.8% | 102% | 104% | 89.9% | 104% | 47.6% | 96.9% | 92.8% | 101% | 103%
O=C(O)c1cc([N+](=O)[O-])ccc1Cl | 104% | 107% | 117% | 113% | 114% | 82.1% | 73% | 95.3% | 99.2% | 107%
CN(C)CCN(C)CC(C)(C)C(=O)/C=C/c1ccc(Cl)cc1 | 5.94% (active) | -3.14% (active) | 5.34% (active) | 3.79% (active) | -14.9% (active) | -24.9% (active) | -62.6% (active) | 8.12% (active) | -22.5% (active) | -86.5% (active)
CN(C)c1ccc2oc(=O)c3ccccc3c2c1 | 98.3% | 81.3% | 94.8% | 78% | 97.3% | 68.3% | 97.1% | 105% | 79.5% | 119%
O=C(Cc1nc2ccc([N+](=O)[O-])cc2nc1CC(=O)c1ccccc1)c1ccccc1 | 43.9% | 68% | 61% | 79.8% | 52.9% | 71.5% | 31.5% | 58.8% | 42% | 91.3%
CCCCCCCCCCCCCCCCC1CC(=O)OC1=O (stereo not drawn) | 107% | 103% | 114% | 95.2% | 118% | 125% | 98.6% | 98.5% |  | 111%
COC1=CC(=O)c2nc(Cl)ccc2C1=O | -15.2% (active) | 26.6% | 106% | 89.4% | 115% | -18.4% (active) | -51.2% (active) | 98.3% | 72.4% | 102%
NC(=S)CN1CCOCC1 | 106% | 114% | 91.6% | 118% | 105% | 91.9% | 97.9% | 110% |  | 118%
Nc1nc2c(c(-c3nc(N)nc4c3CCc3ccccc3-4)n1)CCc1ccccc1-2 | 97.4% | 89.9% | 115% | 91.4% | 117% | 95.1% | 99.1% | 106% | 110% | 116%
CC(C)NC(=O)OCc1c(COC(=O)NC(C)C)c(-c2ccc(Cl)c(Cl)c2)n2c1SCC2 | 38.6% | -43.7% (active) | 51.4% | 28.7% | 13.3% | 50.8% | 32% | 55.3% | 19% | 53.6%
CCOC(=O)c1[nH]c(C)c(C(=O)O)c1C | 109% | 101% | 91.8% | 111% | 110% | 104% | 90.4% | 76.2% | 110% | 112%
N#CCc1ccc([N+](=O)[O-])cc1 | 98.5% | 98.2% | 99.1% | 90.7% | 102% | 92.7% | 101% | 96.6% | 106% | 105%
Cc1ccc(C)n1-c1ccsc1C(=O)NNC(=O)C(Cl)Cl | 98.4% | 93% | 98.6% | 96.6% | 104% | 90.5% | 91.9% | 102% | 101% | 120%
COS(=O)(=O)c1ccc(Br)cc1 | 97.6% | 101% | 118% | 95.6% | 115% | 98.1% | 104% | 103% | 111% | 104%
CC(=O)CC(=O)N(C)C | 102% | 94.5% | 101% | 98.8% | 104% | 81.8% | 88.5% | 101% | 97.8% | 115%
CCCCNC(=O)C(=O)NCCCC | 105% | 106% | 104% | 108% | 115% | 104% | 112% | 111% | 101% | 117%
Nc1nc(N)c2cc(S(=O)(=O)c3cccc(C(F)(F)F)c3)ccc2n1 | 53.5% | 69.2% | 52.1% | 76.6% | 16.8% | 55.7% | 63.9% | 15.9% | 38.1% | 62.5%
COc1ccc(C2(O)CCCCC2)cc1 | 97.9% | 92.1% | 105% | 102% | 105% | 73.2% | 99.7% | 101% | 98.5% | 112%
O=c1c2ccccc2c(Br)c(Br)c2ccccc12 | 78.1% | 74.2% | 119% | 112% | 116% | 83.7% | -33.9% (active) | 95.1% | 84.3% | 55%
C=C1CC/C=C(\C)C(=O)C[C@@H]2[C@@H]1CC2(C)C | 107% | 107% | 119% | 119% | 107% | 88.4% | 85.3% | 109% | 104% | 110%
CSc1[nH]c(=O)ncc1F | 101% | 99.7% | 97.8% | 109% | 106% | 116% | 100% | 93.3% | 104% | 110%
CCOC(=O)C(=O)C=P(c1ccccc1)(c1ccccc1)c1ccccc1 | 99.4% | 108% | 98.2% | 98.1% | 103% | 96.5% | 90.1% | 100% | 101% | 110%
C#CCSc1nnnn1-c1ccc(Br)c(C)c1 | 89.7% | 74.6% | 107% | 102% | 97% | 69.9% | 71.1% | 92.8% | 89.1% | 135%
COc1ccc(-c2cc(-c3cc(-c4ccc(OC)cc4)nc(N)n3)nc(N)n2)cc1 | 102% | 99.4% | 94.3% | 94.7% | 99.5% | 105% | 100% | 97.8% | 103% | 107%
COc1ccccc1C1OC2=Nc3cc(C)c(C)cc3NC2C1=O (stereo not drawn) | 79% | 21.7% | 80.3% | 47.9% | 14.1% | 67.7% | 91% | 67.6% | 14% | 79.1%
Cc1cc2nc(CC(=O)c3ccccc3)c(=O)[nH]c2cc1C | 84% | 87% | 98.7% | 96.2% | 97.9% | 88.5% | 81.2% | 105% | 98.3% | 114%
